Results as given in PubChem BioAssay AID2253 (Southern Research Specialized Biocontainment Screening …, 2010).
In all, about 2,200 compounds went through this assay and about 1,300 (59%) were called active. The set was probably picked from earlier hits. The list is a sample of the results. Results with a measured potency or affinity are listed apart. Values without a mark were called inactive. How the calls were made is not given here.

Assay: human monocytic cell viability reduction – S. typhimurium screen hits, cytotoxicity control for Salmonella PhoP regulon inhibitors, dose response (AID 2253)
Conditions: THP-1 viability, CellTiter-Glo luminescence, 72 h; series mostly up to 50 µM; viability: at the top concentration

| Compound | viability |
| --- | --- |
| Cc1ccc(CCNC(=O)C2CCN(S(=O)(=O)N3CCCC3)CC2)cc1 | 91.8% |
| Cc1ccc(CCNC(=O)C2CCCN(S(=O)(=O)c3c(C)noc3C)C2)cc1 (centres undefined) | 94.9% |
| O=C(CSc1nccc(=O)[nH]1)N1c2ccccc2CCc2ccccc21 | 96.8% |
| CCN(CCO)Cc1csc2ccccc12 | 108% |
| Cc1cc(C(=O)N/N=C/C=C/c2ccc3c(c2)OCO3)n[nH]1 | 92.8% |
| Cc1cc(C(=O)N/N=C/c2cccc([N+](=O)[O-])c2O)n[nH]1 | 108% |
| Cc1nc2ccccn2c1C(=O)N/N=C/c1ccccc1[N+](=O)[O-] | 91.7% |
| O=C(N/N=C/c1cccn1-c1ccc([N+](=O)[O-])cc1)C(O)c1ccccc1 (centres undefined) | 102% |
| CC1(C)CC2CC(C)(CN2C(=O)COC(=O)c2n[nH]c(=O)c3ccccc23)C1 (centres undefined) | 83.8% |
| CCOC(=O)c1sc2nccc(N(C)C)c2c1N=CNOCc1c(F)cccc1Cl | 88.5% |
| O=C(Cn1cnc2ccccc2c1=O)NCc1ccco1 | 102% |
| O=C(CCCNS(=O)(=O)c1ccccc1)NCc1ccco1 | 101% |
| O=C1CSC(=S)N1c1ccc(F)cc1 | 89.2% |
| COc1ccc(OC)c(C(=O)C2COC(=O)C2)c1 (centres undefined) | 89.6% |
| Cc1cc2ncn(CC(O)COc3cccc(C(=O)O)c3)c2cc1C (centres undefined) | 101% |
| COc1ccc(C2C(C(=O)c3cccs3)=C(O)C(=O)N2c2nnc(C)s2)cc1OC (centres undefined) | 103% |
| Clc1ccccc1OCCn1ccnc1 | 98.8% |
| Brc1ccc(OCCn2ccnc2)cc1 | 82.7% |
| COc1ccc2c(c1)cc1n2CCN2CCCN=C12 | 87.6% |
| CCn1cc(C(=O)NCc2ccncc2)c(=O)c2cc(F)c(N3CCN(C(=O)c4ccco4)CC3)cc21 | 91.7% |
| O=C1CC(N2CCN(Cc3ccccc3)CC2)C(=O)N1c1ccccc1 (centres undefined) | 84.8% |
| C(=N\N1CCN(Cc2ccccc2)CC1)/c1cccnc1 | 83.5% |
| O=C(CCCOc1ccccc1)N1CCCc2ccccc21 | 84.2% |
| CC(C)(C)c1ccc(-c2n[nH]c(=S)n2/N=C/c2ccncc2)cc1 | 94.9% |

| Compound | viability |
| --- | --- |
| O=C(CCN1CCc2ccccc2C1)Nc1ccccc1F | 93% [at 25 µM] |
| CCn1nnc(-c2ccccc2NC(=O)c2ccc(-n3cnnn3)cc2)n1 | 106% |
| N#Cc1nc(-c2cccs2)oc1NCCCN1CCOCC1 | 104% |
| CCOc1ccc(/C(O)=C2\C(=O)C(=O)N(CCN(C)C)C2c2cccc(OC)c2OC)cc1Cl (centres undefined) | 91.8% |
| O=C(CCn1nnc(-c2cccs2)n1)NCc1ccccc1Cl | 92.5% |
| COc1ccc(C(=O)COc2nc(C)cc(C)c2C#N)cc1 | 87.9% |
| CCc1nc2cc(Cl)c(Cl)cc2[nH]1 | 94.8% |
| CC(=O)Nc1c(O)nc(SCC(=O)N2CCN(c3ccc(F)cc3)CC2)[nH]c1=O | 83.5% |
| O=C(NCCCN1CCCC1=O)c1ccc(Cl)c(NS(=O)(=O)c2ccc(F)cc2)c1 | 104% |
| CC(C)(C)NC(=O)CSc1nnc(-c2ccncc2)o1 | 94.5% |
| CC(=O)NCCOc1c(C)cc(S(N)(=O)=O)cc1C | 98.2% |
| Cn1cccc1CC(=O)N/N=C/C(Cl)=C/c1ccccc1 | 81.8% |
| CC1(C)CC(=O)c2c(nc3ccccc3c2N)C1 | 83.7% |
| Cc1cc(C(=O)N2CCN(C/C=C/c3ccccc3)CC2)no1 | 97.7% |
| CC(CCc1ccccc1)NC(=O)c1ccccc1 (centres undefined) | 92.6% |
| COCc1cc(C)nc(N2CCc3ccccc32)c1C#N | 96% |
| COc1ccc(-c2cnn3c(N)c(S(=O)(=O)C(C)(C)C)cnc23)cc1 | 82.9% |
| Brc1ccc(NC2=Nc3ccccc3CC2)cc1 | 83.7% |
| COc1cc(C2NC(=O)NC(c3ccccc3)=C2C(C)=O)ccc1OCC(=O)O (centres undefined) | 101% |
| COc1ccc(S(=O)(=O)n2nc(OC(=O)c3cccs3)cc2N)cc1 | 89% [at 25 µM] |
| Nc1cc(N)nc(SCC(=O)Nc2ccc3c(c2)OCCCO3)n1 | 87.5% |
| Cc1ccc2cc(C(=O)O)c(C)nc2c1 | 92% |
| O=C(NCc1cccnc1)c1ccc(Cl)cc1[N+](=O)[O-] | 105% |
| Cc1cc([N+](=O)[O-])cc2ncccc12 | 99.3% |

| Compound | viability |
| --- | --- |
| CCOc1cc(C2C(C(=O)OC)=C(C)N=C3SCCC(=O)N32)ccc1OC(C)=O (centres undefined) | 102% |
| COc1ccc(Oc2coc3cc(OC(=O)c4cccs4)ccc3c2=O)cc1 | 85.9% |
| Cc1cc(C)nc(N(C#N)C(C)C(=O)N(C)C)n1 (centres undefined) | 88% |
| O=C(NC(=Nc1ccccc1)N1CCOCC1)Nc1ccccc1 | 89.8% |
| Cc1cccnc1N(C(=O)Nc1ccccc1)C1=NCC(C)(C)S1 | 105% |
| OC(COCc1cccs1)CN1CCN(c2ccccn2)CC1 (centres undefined) | 97.5% |
| CCCCOC(=O)CCNc1n[nH]c(=O)[nH]c1=O | 95% |
| Clc1ccc(CNCc2cccs2)cc1Cl | 87.5% |
| O=C(Cc1cn2ccsc2n1)Nc1ccccc1Oc1ccccc1 | 87.3% |
| Cc1ccc(S(=O)(=O)NCCC(=O)OCn2nnc3ccccc3c2=O)cc1 | 94.5% |
| CN(C(=O)/C=C/c1ccccc1)C1CCS(=O)(=O)C1 (centres undefined) | 95.7% |
| CNC(=O)c1ccc(-c2ccc(F)cc2)s1 | 86% |
| CCCSc1nc(N2CCCC2)c2c(c1C#N)CC(C)(C)OC2 | 85.5% |
| C=CCNC(=O)c1ccc(N(C)S(=O)(=O)c2ccc(OC)cc2)cc1 | 94.2% |
| CC1CN(C(=O)CCc2ccccc2)C(C)CN1C(=O)CCc1ccccc1 (centres undefined) | 93.1% |
| O=C(c1ccc(Cl)cc1Cl)C1(n2cncn2)Oc2ccccc2C1O (centres undefined) | 89.8% |
| Cc1ccc(C(=O)NCc2ccc(Cl)cc2)o1 | 92.7% |
| O=[N+]([O-])c1ccc(-c2ccn[nH]2)o1 | 115% |
| COc1cccc(OC)c1C(=O)NC(=S)Nc1cc(-c2nc3ccccc3[nH]2)ccc1Cl | 93% |
| CN(c1ccccc1)S(=O)(=O)c1ccc(C(=O)Nc2nnc(-c3ccc(F)cc3)o2)cc1 | 120% |
| COC(=O)c1c(C(=O)OC)c(-c2cccc(C)c2)n2c1CS(=O)(=O)C2 | 83.7% |
| CCn1cc(C(C)(C)C)c(C#N)c1NC(C)=O | 85.9% |
| O=C(Cn1cnc2scc(-c3ccccc3)c2c1=O)N1CCOCC1 | 98.7% |
| C=CC1=C(C(=O)O)N2C(=O)[C@@H](NC(=O)/C(=N/OCC(=O)O)c3csc(N)n3)[C@H]2SC1 | 105% |

| Compound | viability |
| --- | --- |
| CC(C)(C)c1n[nH]c(=S)n(/N=C/c2cccs2)c1=O | 98.4% |
| Cc1ccsc1/C=N/NC(=O)Cn1cnc2ccccc21 | 85.7% [at 25 µM] |
| C=CCSC1=Nc2sccc2C2=NC(=O)CN12 | 94.6% |
| O=C(CN1CCCCC1)Nc1cccc2c1OCO2 | 99% |
| NC(=O)c1oc2ccccc2c1NC(=O)CN1CCCCC1 | 90.4% |
| O=c1[nH]c2cc3c(cc2cc1CN(CCc1ccccc1)Cc1nnnn1CC1CCCO1)OCO3 (centres undefined) | 85.9% |
| CC(C)CNC(=S)NC1CCCC1 | 91.8% |
| CN(C)CCNC(=O)c1ccc(COCC(F)(F)F)cc1 | 116% |
| Cc1cc([N+](=O)[O-])ccc1NC(=O)Cc1ccc(F)cc1 | 91.8% |
| Cn1c(SCC(=O)NC(=O)c2cccc([N+](=O)[O-])c2)nnc1-c1ccc(F)cc1 | 102% |
| O=C(CN1CCC(NC(=O)c2cccc(F)c2)CC1)NCc1ccccc1F | 101% |
| COc1ccc(/C=C/C(=O)O)cc1COc1cccc(C)c1 | 89.3% |
| O=C(NCC(=O)N(c1cccnc1)C(C(=O)NCc1ccco1)c1ccccc1)c1ccco1 (centres undefined) | 96.2% |
| COC(=O)c1ccccc1NC(=O)CS(=O)(=O)Cc1nc(-c2ccc(C)cc2)oc1C | 80.8% |
| COc1ccc(-c2nnn(CC(=O)N(Cc3ccco3)C(C(=O)NCC3CCCO3)c3ccco3)n2)cc1 (centres undefined) | 87% |
| CSCC[C@H](NC(=O)Nc1ccc(C)cc1)C(=O)O | 97.3% |
| C=C(C)C1Cc2cc3ccc(=O)oc3cc2O1 (centres undefined) | 80.7% [at 12.5 µM] |
| CCOC(=O)N1CCC(NC(=O)CCC(=O)c2ccccc2)CC1 | 94.4% |
| Cc1cccnc1NC(=O)CCCN1C(=O)c2ccccc2C1=O | 95.8% |
| COc1ccc(-c2nnc(SCCC(=O)O)n2-c2ccccc2)cc1 | 92.9% |
| Cc1cccc(C)c1NC(=O)CSc1nnc(NC(=O)CN2CCOCC2)s1 | 87.5% |
| CCCOc1ccc(C(=O)NC(=S)N2CCN(c3cc4c(cc3F)c(=O)c(C(=O)O)cn4CC)CC2)cc1 | 89% |
| Nc1nnc(Sc2ccc(Cl)cc2[N+](=O)[O-])s1 | 103% |
| c1ccc2oc(SCc3cn4ccccc4n3)nc2c1 | 85.5% |

| Compound | viability |
| --- | --- |
| NC(=O)c1cnn(Cc2ccc(Cl)cc2)c1N | 95.4% |
| CC(=O)Cn1cnc2sc(-c3ccccc3)cc2c1=O | 95.9% |
| Nc1ccc(S(=O)(=O)Nc2ccc(Cl)nn2)cc1 | 89.7% |
| Cc1nc2cc(NC(=O)N3CCN(c4ccccn4)CC3)ccc2o1 | 84.4% |
| Cc1ccc(C(=O)C2COC(=O)C2)cc1 (centres undefined) | 98.3% |
| COc1cccc(NC(=O)CNC(=O)c2cccs2)c1 | 92.6% |
| Cc1cc2nn(-c3ccccc3)nc2cc1NC(=O)c1cccs1 | 95% |
| O=S(=O)(c1ccc(S(=O)(=O)N2CCN(C/C=C/c3ccccc3)CC2)cc1)N1CCCC1 | 83.2% |
| COCCNC(=O)CSCc1c(F)cccc1Cl | 94.2% |
| Cc1nc2c(Cl)cccc2c2c1CC(CBr)O2 (centres undefined) | 83.2% |
| CN(C)CCNc1nc(-c2ccccc2)nnc1C(F)(F)F | 98.1% |
| Cc1cccc(C=Nc2ccc3c(c2)oc2ccccc23)c1O | 100% |
| CCNC(=S)NNC(=O)c1ccc(OC(F)F)cc1 | 84% [at 25 µM] |
| Nc1nc(C2CCCCC2)cs1 | 91.3% |
| COc1ccc(C2=Nc3cccc4cccc(c34)N2)cc1 | 107% |
| O=S(=O)(NC1=NCCCCC1)c1cccs1 | 96.8% |
| C=CCOc1ccc(CNc2nn[nH]n2)cc1 | 91.5% |
| OCCN(Cc1ccccc1)Cc1ccc(Cl)cc1 | 86.6% |
| CN(C)S(=O)(=O)Nc1ccc(C(=O)O)cc1 | 85.3% |
| CC1CC(C)CN(CCCNC(=O)C2CCC(=O)N2C2CCCC2)C1 (centres undefined) | 98.3% |
| CCOCC(=O)Nc1ccc(F)c(F)c1 | 94.5% |
| O=C(Cn1ncc2c(=O)oc3ccccc3c21)N1CCN(c2ccccn2)CC1 | 101% |
| Cc1ccccc1C(=O)N(C)Cc1ccccc1 | 93.6% |
